Laboratory results as given in PubChem BioAssay AID2661 (Broad Institute, 2010).
In all, about 320,000 compounds went through this assay and about 240 (0.075%) were called active. The full list was thinned out, with actives kept by preference. Unmarked numbers belong to inactive results.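 Rule for the calls: active = inhibition at or above 25%, using the most active replicate where run in duplicate; inactive = inhibition below 25%.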

What follows are compounds tested against Serine/threonine-protein kinase 33 (Homo sapiens) (UniProt Q9BYT3) (assay: STK33 phosphorylation of MBP blockers – biochemical, ADP-Glo luminescence, homogeneous, cell-free, primary screen (AID 2661)). Details: purified STK33, MBP phosphorylation, at 10 µM, active compounds read high.
Chain of Serine/threonine-protein kinase 33 (Homo sapiens) (Q9BYT3 whole entry, looked up): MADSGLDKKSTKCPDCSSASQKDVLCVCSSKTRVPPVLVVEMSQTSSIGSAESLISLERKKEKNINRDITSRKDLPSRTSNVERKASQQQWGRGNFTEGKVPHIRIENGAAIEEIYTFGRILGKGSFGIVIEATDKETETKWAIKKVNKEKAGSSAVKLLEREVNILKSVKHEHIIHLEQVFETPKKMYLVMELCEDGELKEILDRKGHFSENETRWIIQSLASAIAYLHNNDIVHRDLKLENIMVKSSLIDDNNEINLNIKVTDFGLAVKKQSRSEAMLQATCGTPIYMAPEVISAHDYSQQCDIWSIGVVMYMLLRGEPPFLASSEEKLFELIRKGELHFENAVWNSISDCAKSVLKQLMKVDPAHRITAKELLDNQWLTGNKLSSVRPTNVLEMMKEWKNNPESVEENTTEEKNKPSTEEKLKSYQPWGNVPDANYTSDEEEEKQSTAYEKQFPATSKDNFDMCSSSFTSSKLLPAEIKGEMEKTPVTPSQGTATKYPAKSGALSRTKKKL
`CCN(CC(=O)NCc1ccc(F)cc1)S(=O)(=O)c1ccc(Cl)s1` gave an inhibition of 0.0366%. Compound `O=C(COC(=O)c1ccc2c(c1)OCCO2)NCc1ccccc1Cl` has an inhibition of 0.627%. Compound `CC(C)C[C@H](CO)Nc1nc(N(C)c2cccc(Cl)c2)c2ncn(C(C)C)c2n1` has an inhibition of -0.739%. `Cc1ccc(S(=O)(=O)N2[C@@H](c3cccc4ccccc34)C(C(=O)O)=C[C@H]2C(C)(C)C)cc1` showed an inhibition of -1.33%. `CCn1c(=O)c([N+](=O)[O-])c(NCc2ccc3c(c2)OCO3)c2ccccc21` showed an inhibition of 2.57%. `Cc1cc(C)nc(N/N=C/c2ccc([N+](=O)[O-])o2)n1` showed an inhibition of 0.179%. With `O=C(COC(=O)CSc1ccccc1)Nc1ccc(F)cc1F` the inhibition was -1.54%. With `COc1ccc(CNc2nc(NCc3ccc(OC)cc3)c3ncn(C4CCCC4)c3n2)cc1` the inhibition was -0.00506%. `CCCCCCSc1ccc(-c2nc3ccc(Cl)cn3c2NCc2ccccc2)cc1` gave an inhibition of -0.955%. For `COc1cc(/C=N/NC(=O)Cc2ccccc2)cc(OC)c1OC`, the inhibition was -2.17%. `COc1cc(NC(=O)COC(=O)c2ccc([N+](=O)[O-])s2)cc(OC)c1OC` was tested, and the inhibition was -0.723%. `O=C(CSc1nc2ccccc2c(=O)n1-c1ccccc1F)N1CCOCC1` gave an inhibition of -0.216%. `Cc1cccc(NC(=S)Nc2ccc3cn[nH]c3c2)c1` gave an inhibition of 11.6%. `CCN(c1ccccc1)S(=O)(=O)c1ccc(C(=O)Nc2ccccc2OC)cc1` showed an inhibition of -0.186%. `COc1ccc2sc(-c3ccc(S(C)(=O)=O)cc3)c(C#Cc3cncn3C)c2c1` showed an inhibition of -0.341%. In the case of `O=C(Nc1cccc(S(=O)(=O)NC2=NCCC2)c1)c1ccc(F)cc1F`, the inhibition is reported as -1.19%. With `O=C(COc1ccc(Br)cc1F)NCC1(N2CCCCC2)CCCCC1` the inhibition was -1.07%. `Cc1occc1C(=O)Nc1cccc(S(=O)(=O)N2CCOCC2)c1` was tested, and the inhibition was -0.0898%. With `CC1Cc2ccccc2N1S(=O)(=O)c1cccc(C(=O)OCC(=O)N2CCOCC2)c1` (stereo unspecified) the inhibition was -1.13%. `CC(NC(=O)COC(=O)CCC(=O)c1ccc(Cl)cc1)c1ccccc1` (stereo unspecified) showed an inhibition of 0.0433%. `COc1ccc2sc(-c3ccc(S(C)(=O)=O)cc3)c(-c3ccc(C(N)=O)cc3)c2c1` was tested, and the inhibition was 0.996%. `CC1(c2ccccc2)NC(=O)N(CC(=O)N2CC(=O)Nc3ccccc32)C1=O` (stereo unspecified) gave an inhibition of -2.96%. For `Oc1ccc(N=Cc2c(O)ccc3ccccc23)cc1`, the inhibition was 57.4% (active). For `COc1ccc(C2=Nn3c(nnc3-c3ccccc3OC)SC2)cc1OC1CCCC1`, the inhibition was 0.928%. Compound `O=C1N=C(N2CCCC2)S/C1=C\c1cccc(Br)c1` has an inhibition of -0.704%. Compound `O=C1CCC/C=C\C[C@@H](CC(=O)N(CCO)Cc2ccccc2)C(=O)NCCO1` has an inhibition of -0.894%. `Cc1ccc(NS(=O)(=O)c2ccc(C(C)C)cc2)cc1S(=O)(=O)N1CCOCC1` gave an inhibition of -3.33%. `O=C(Nc1cccc(S(=O)(=O)N2CCCCC2)c1)c1cncc(Br)c1` showed an inhibition of -0.246%. `CCOc1cc(/C=C2\SC(N3CCCC(C)C3)=NC2=O)ccc1O` (stereo unspecified) was tested, and the inhibition was 26.4% (active). `CC1CCN(C2=NC(=O)/C(=C/c3ccc(O)cc3)S2)CC1` was tested, and the inhibition was 25.8% (active). In the case of `OCCCNc1nccc(-c2cc(Nc3cccc(Cl)c3)ncn2)n1`, the inhibition is reported as 5.41%. `Cc1ccc(S(=O)(=O)N2[C@@H](c3ccc(Br)cc3)C(C(=O)O)=C[C@H]2CC2CCCC2)cc1` gave an inhibition of -2.01%. For `CC(=O)C(CC(=O)N1CCCC1)C(=O)Nc1ccc(Cl)cc1` (stereo unspecified), the inhibition was -0.972%. With `COc1cc(C=NNC(=O)c2cccnc2)ccc1OC(=O)c1ccccc1F` the inhibition was -0.897%. In the case of `Cc1noc(C)c1C(=O)OC(C)C(=O)Nc1ccc2c(c1)OCO2` (stereo unspecified), the inhibition is reported as -2.76%. `COc1ccc(C(=O)COC(=O)C(O)c2ccccc2)c(OC)c1` (stereo unspecified) was tested, and the inhibition was -0.118%. With `Cc1csc(=O)n1CC(=O)Nc1ccc(S(C)(=O)=O)cc1` the inhibition was -0.384%. Compound `O=C(Nc1ccccc1-c1ccccc1)c1cccs1` has an inhibition of 4.17%. `Cc1ccccc1NC(=O)CSC(=O)c1ccccc1` showed an inhibition of -0.158%. Compound `O=C(COC(=O)c1cccnc1Cl)NC12CC3CC(CC(C3)C1)C2` has an inhibition of -1.76%. `CN=C(Nc1cccc(S(=O)(=O)N2CCOCC2)c1)c1ccccc1` was tested, and the inhibition was -1.05%. In the case of `Cn1cncc1C#Cc1c(-c2ccsc2)sc2ccccc12`, the inhibition is reported as 0.202%. `Cc1onc(-c2c(F)cccc2Cl)c1C(=O)OCC(=O)N1C(C)CCCC1C` (stereo unspecified) was tested, and the inhibition was -0.377%. Compound `CCOC(=O)[C@@H]1[C@H]2COc3ccc(Br)cc3[C@H]2N2C(=O)N(c3ccc(C)cc3)C(=O)[C@@]12C` has an inhibition of -0.0883%. Compound `O=C(CN1C(=O)c2ccc([N+](=O)[O-])cc2C1=O)Nc1nnc(C2CC2)s1` has an inhibition of -0.729%. Compound `CC1CC(=NNC(=O)C2COc3ccccc3O2)CC(C)(C)C1` (stereo unspecified) has an inhibition of -2.29%. In the case of `C=CC[C@@H](CC(=O)N[C@@H](CO)Cc1ccccc1)C(=O)N[C@H](COC(=O)[C@H](CC=C)CC(=O)OC(C)(C)C)Cc1ccccc1`, the inhibition is reported as -0.409%. `O=C1NC(Cc2ccc(O)cc2)c2nc3ccc(Cl)cc3c(=O)n2-c2ccccc21` (stereo unspecified) showed an inhibition of -0.58%. For `O=C(Nc1ccccc1-c1nnn(CC(=O)N2CCN(c3ccccc3)CC2)n1)c1cccs1`, the inhibition was -0.118%. With `COc1ccccc1C(=O)COC(=O)COc1ccc(C#N)cc1` the inhibition was 5.03%. `CN(CCc1ccccc1)C(=O)c1cccc(NC(=O)Cc2ccc([N+](=O)[O-])cc2)c1` gave an inhibition of 0.236%. In the case of `Cc1ccc(C(=O)OCC(=O)N2CCCCCC2)cc1S(=O)(=O)N1CCOCC1`, the inhibition is reported as -2.28%. In the case of `O=C(c1ccc(S(=O)(=O)NCc2ccco2)cc1)N1CCN(c2ccccc2)CC1`, the inhibition is reported as -0.564%. In the case of `CC1CN(C(=O)c2ccc([N+](=O)[O-])s2)CC(C)O1` (stereo unspecified), the inhibition is reported as -2.19%. In the case of `COc1cc(OC)cc(C(=O)NNC(=O)Cc2cccs2)c1`, the inhibition is reported as -0.657%. With `Cc1ccccc1SCC(=O)OCC(=O)N1CC(=O)Nc2ccccc21` the inhibition was -0.869%.
